{"source": "PubChem BioAssay", "note": "Unmarked numbers belong to inactive results. Calls of active or inactive are those of the source. Rule as the data show it: active = inhibition above about 30%; inactive = the rest.", "data": [{"test_system": "transactivating tegument protein VP16 (Human herpesvirus 1), Gal4-VP16 luciferase reporter", "assay": "repression of VP16-driven luciferase reporter – cell-based, luminescence, high throughput, counter-screen for SRC3 inhibitor project (AID 588794)", "settings": "mammalian cells, at 3.6 µM, active compounds read high", "values": [{"smiles": "C=CCc1cccc(/C=N/NC(=O)C[n+]2ccccc2)c1O", "inhibition": "12.3%"}, {"smiles": "CCCCN(CCCC)C(=O)CSc1nnc(-c2cc(OC)c(OC)c(OC)c2)o1", "inhibition": "4.79%"}, {"smiles": "Cc1cc(C=C2C(=O)c3ccccc3C2=O)c(C)n1-c1cccc(C(=O)O)c1", "inhibition": "10.4%"}, {"smiles": "COc1ccc(NC(=O)c2sc(=O)n(Cc3ccccc3C#N)c2C)cc1OC", "inhibition": "31.8% (active)"}, {"smiles": "O=C(N/N=C/c1ccc(O)cc1O)c1ccc(NC(=O)C2CCCCC2)cc1", "inhibition": "10.4%"}, {"smiles": "Cc1nc(NCc2ccccn2)c2ccccc2n1", "inhibition": "13.9%"}, {"smiles": "C=CCOn1c(C)c(C(C)=O)c2c3nonc3ccc21", "inhibition": "25.4%"}, {"smiles": "CCN(CC)CCCNc1nc2cc(OC)c(OC)cc2c2nc(-c3cccnc3)nn12", "inhibition": "39.4% (active)"}, {"smiles": "CO[C@@]12[C@@H]3N[C@@H]3CN1C1=C(C(=O)C(N)=C(C)C1=O)[C@@H]2COC(N)=O", "inhibition": "22%"}, {"smiles": "CC(=O)N1CCCc2cc(S(=O)(=O)N3CCCC(C(=O)NCc4ccc(Cl)cc4)C3)ccc21", "note": "(stereo unspecified)", "inhibition": "9.17%"}, {"smiles": "COc1cc2c(ccc3cc(OC)c(OC)c(O)c32)cc1O", "inhibition": "-4.29%"}]}]}
